Where “and” joins values, the source holds several entries; their conditions need not be identical. Identical values can stand only once. In all, about 5,500 compounds went through this assay and about 2,000 (36%) were called active. Roughly 18% stayed inconclusive and do not appear here. No stated cut-off is given here; in the data, active means normalized growth mostly below about 0.91 (no sharp cut-off); inconclusive means no clear call, values can overlap the other calls; inactive means mostly above about 0.92. The list shows a part of the results.
Assay: chemical genetic growth profiling, strain panel (AID 1159580);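 further: tested at 20 µM; growth read once vehicle control cultures reached saturation at 30 °C; 1 = growth at the plate median or of vehicle wells; lower values mean less growth of the strain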
Conditions: S. cerevisiae deletion strains, growth OD

Measured: normalized growth

CC(=O)O[C@@H]1CC2C(C)(C)C(=O)CC[C@]2(C)C2CC[C@@]3(C)[C@H](c4ccoc4)OC(=O)C4OC43[C@@]21C (some centres not stated)
inactive: locus YAL013W, strain DEP1, hits give low values 1.01 | locus YAL021C, strain ccr4, hits give low values 1.01 | locus YAL026C, strain drs2, hits give low values 0.982 | locus YAL030W, strain snc1, hits give low values 0.987 | locus YBL061C, strain skt5, hits give low values 0.98 | locus YBR009C, strain hhf1, hits give low values 0.985 | locus YBR021W, strain FUR4, hits give low values 0.953 | locus YBR023C, strain chs3, hits give low values 0.992 | locus YBR171W, strain sec66, hits give low values 0.952 | locus YBR229C, strain ROT2, hits give low values 1 | locus YBR231C, strain swc5, hits give low values 1.01 | locus YBR279W, strain paf1, hits give low values 0.991 | locus YCL011C, strain gbp2, hits give low values 0.977 | locus YCL016C, strain dcc1, hits give low values 1.03 | locus YCL029C, strain bik1, hits give low values 1.02 | locus YCL069W, strain vba3, hits give low values 0.96 | locus YCR088W, strain abp1, hits give low values 0.973 | locus YDL005C, strain med2, hits give low values 0.968 | locus YDL035C, strain GPR1, hits give low values 0.985 | locus YDL040C, strain nat1, hits give low values 0.976 | locus YDL074C, strain BRE1, hits give low values 0.985 | locus YDL101C, strain DUN1, hits give low values 1.01 | locus YDL134C, strain PPH21, hits give low values 0.992 | locus YDL185W, strain tfp1, hits give low values 1.01 | locus YDL192W, strain arf1, hits give low values 1.01 | locus YDR001C, strain nth1, hits give low values 0.981 | locus YDR069C, strain doa4, hits give low values 0.943 | locus YDR101C, strain arx1, hits give low values 0.994 | locus YDR137W, strain rgp1, hits give low values 0.968 | locus YDR159W, strain sac3, hits give low values 0.917 | locus YDR162C, strain NBP2, hits give low values 0.981 | locus YDR195W, strain ref2 0.972 | locus YDR297W, strain sur2, hits give low values 0.98 | locus YDR318W, strain mcm21, hits give low values 1 | locus YDR334W, strain swr1, hits give low values 0.98 | locus YDR335W, strain msn5, hits give low values 0.981 | locus YDR388W, hits give low values 1.01 | locus YDR392W, strain spt3, hits give low values 0.897 | locus YDR502C, strain sam2, hits give low values 1.02 | locus YEL003W, strain gim4, hits give low values 0.965 | locus YEL037C, strain rad23, hits give low values 0.978 | locus YEL061C, strain CIN8 (second series), hits give low values 0.961 | locus YEL061C, strain CIN8, hits give low values 1 | locus YER015W, strain faa2, hits give low values 1 | locus YER016W, strain bim1, hits give low values 0.972 | locus YER110C, hits give low values 1.02 | locus YER111C, strain swi4, hits give low values 0.961 | locus YER155C, strain BEM2 (second series), hits give low values 1.01 | locus YER155C, strain BEM2, hits give low values 0.978 | locus YER167W, strain BCK2, hits give low values 0.993 | locus YFR010W, strain ubp6, hits give low values 0.958 | locus YGL078C, strain dbp3, hits give low values 1.01 | locus YGL086W, strain mad1, hits give low values 1.01 | locus YGL167C, strain pmr1, hits give low values 0.989 | locus YGL173C, strain kem1, hits give low values 0.957 | locus YGL227W, strain vid30, hits give low values 0.975 | locus YGL240W, strain doc1, hits give low values 0.979 | locus YGL248W, strain PDE1, hits give low values 0.998 | locus YGR135W, strain pre9, hits give low values 1.03 | locus YGR252W, strain gcn5, hits give low values 0.959 | locus YHR013C, strain ard1, hits give low values 0.979 | locus YHR027C, strain rpn1, hits give low values 0.987 | locus YHR030C, strain SLT2, hits give low values 1.01 and 0.997 | locus YHR079C, strain IRE1 (second series), hits give low values 1.02 | locus YHR079C, strain IRE1, hits give low values 0.987 | locus YHR094C, strain hxt1, hits give low values 1.02 | locus YHR129C, strain ARP1, hits give low values 0.999 | locus YHR142W, strain chs7, hits give low values 0.96 | locus YHR200W, strain rpn10, hits give low values 1 | locus YIL066C, strain RNR3, hits give low values 0.982 | locus YIL073C, strain SPO22, hits give low values 1.01 | locus YIL125W, strain kgd1, hits give low values 0.998 | locus YIR030C, strain dcg1, hits give low values 1.01 | locus YJL092W, strain hpr5, hits give low values 0.973 | locus YJL095W, strain BCK1 (second series), hits give low values 0.993 | locus YJL095W, strain BCK1, hits give low values 0.994 and 0.967 | locus YJL115W, strain asf1, hits give low values 0.99 | locus YJL129C, strain trk1, hits give low values 0.928 | locus YJL134W, strain LCB3, hits give low values 0.999 | locus YJL154C, strain vps35, hits give low values 0.984 | locus YJL164C, strain tpk1, hits give low values 1.01 | locus YJL166W, strain qcr8, hits give low values 0.977 | locus YJL168C, strain set2, hits give low values 1.02 | locus YJL187C, strain SWE1 (second series), hits give low values 1.01 | locus YJR066W, strain TOR1, hits give low values 0.95 | locus YJR075W, strain HOC1, hits give low values 0.992 | locus YKL009W, strain mrt4, hits give low values 0.98 | locus YKL068W, hits give low values 1 | locus YKL085W, strain MDH1 (second series), hits give low values 1.01 | locus YKL085W, strain MDH1, hits give low values 1.01 | locus YKL160W, strain elf1, hits give low values 1.03 | locus YKL190W, strain CNB1, hits give low values 1 | locus YKR001C, strain vps1, hits give low values 0.987 | locus YKR026C, strain gcn3, hits give low values 0.966 | locus YKR091W, strain srl3, hits give low values 0.996 | locus YLL001W, strain dnm1, hits give low values 0.959 | locus YLL026W, hits give low values 0.989 | locus YLL041C, strain sdh2, hits give low values 1 | locus YLR027C, strain aat2, hits give low values 1 | locus YLR039C, strain RIC1, hits give low values 1.03 | locus YLR058C, strain SHM2, hits give low values 1 | locus YLR102C, strain apc9, hits give low values 1.01 | locus YLR113W, strain HOG1, hits give low values 1.02 | locus YLR221C, strain rsa3, hits give low values 0.946 | locus YLR258W, strain gsy2, hits give low values 0.988 | locus YLR262C, strain YPT6 (second series), hits give low values 0.97 | locus YLR262C, strain YPT6, hits give low values 1.01 | locus YLR268W, strain sec22, hits give low values 0.994 | locus YLR320W, strain mms22, hits give low values 0.969 | locus YLR342W, strain FKS1 (second series), hits give low values 1 | locus YLR342W, strain FKS1, hits give low values 0.977 | locus YLR357W, strain rsc2, hits give low values 1.02 | locus YLR370C, strain arc18, hits give low values 0.957 | locus YLR371W, strain rom2, hits give low values 1 | locus YLR384C, strain iki3, hits give low values 0.976 | locus YLR418C, strain cdc73, hits give low values 0.979 | locus YML016C, strain PPZ1, hits give low values 0.994 | locus YML032C, strain rad52, hits give low values 0.995 | locus YML120C, strain ndi1, hits give low values 1.01 | locus YML124C, strain tub3, hits give low values 1 | locus YMR058W, strain fet3, hits give low values 0.991 | locus YMR078C, strain ctf18, hits give low values 1.01 | locus YMR125W, strain sto1, hits give low values 0.978 | locus YMR129W, hits give low values 0.985 | locus YMR205C, strain PFK2, hits give low values 1 | locus YMR223W, strain ubp8, hits give low values 1.01 | locus YMR231W, strain pep5, hits give low values 0.966 | locus YMR307W, strain GAS1, hits give low values 0.937 | locus YNL067W, strain RPL9B, hits give low values 1.01 | locus YNL071W, strain lat1, hits give low values 0.989 | locus YNL153C, strain GIM3, hits give low values 1.01 | locus YNL183C, strain NPR1, hits give low values 0.982 | locus YNL209W, strain ssb2, hits give low values 0.997 | locus YNL233W, strain BNI4, hits give low values 0.997 | locus YNL248C, strain rpa49, hits give low values 0.942 | locus YNL250W, strain rad50, hits give low values 1.01 | locus YNL271C, strain bni1, hits give low values 1.01 | locus YNL298W, strain CLA4, hits give low values 1.01 | locus YNL307C, strain MCK1, hits give low values 1.02 | locus YNL322C, strain KRE1 (second series), hits give low values 0.985 | locus YNR049C, strain mso1, hits give low values 0.98 | locus YNR052C, strain pop2, hits give low values 1.01 | locus YOL012C, strain htz1 0.799 | locus YOL147C, strain pex11, hits give low values 1.01 | locus YOR001W, strain rrp6, hits give low values 0.925 | locus YOR061W, strain CKA2, hits give low values 0.985 | locus YOR069W, strain VPS5, hits give low values 1.01 | locus YOR070C, strain gyp1, hits give low values 0.989 | locus YOR080W, strain dia2, hits give low values 0.976 | locus YOR083W, strain WHI5, hits give low values 1.03 | locus YOR106W, strain vam3, hits give low values 1 | locus YOR136W, strain idh2, hits give low values 1.02 | locus YOR144C, strain elg1, hits give low values 1 | locus YOR184W, strain ser1, hits give low values 0.989 | locus YOR231W, strain MKK1, hits give low values 1.01 | locus YOR265W, strain rbl2, hits give low values 0.979 | locus YOR270C, strain vph1, hits give low values 0.835 | locus YOR290C, strain snf2, hits give low values 1.01 | locus YOR316C, strain cot1, hits give low values 1.02 | locus YPL051W, strain arl3, hits give low values 0.964 | locus YPL055C, strain LGE1, hits give low values 0.963 | locus YPL078C, strain atp4, hits give low values 1.03 | locus YPL106C, strain sse1, hits give low values 1.01 | locus YPL240C, strain hsp82, hits give low values 0.978 | locus YPL241C, strain CIN2, hits give low values 0.999 | locus YPL256C, strain CLN2, hits give low values 1.01 | locus YPR119W, strain clb2, hits give low values 1.01 | locus YPR141C, strain kar3, hits give low values 1.01 | locus YPR163C, strain tif3, hits give low values 1.01 | locus YPR167C, strain met16, hits give low values 1.01 | strain wtn01, hits give low values 0.977
active: locus YGL253W, strain hxk2, hits give low values 0.874
